Bioassay records from PubChem.
PGC1a acetyl inh = modulators of PGC1a acetylation | U2OS PGC1a acetylation, AlphaScreen anti-acetyl-lysine; with virally co-expressed GCN5 acetyltransferase | inhibition, % at 15.6 µM | hit rate 0.17% among 350,000;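 active = every replicate shows inhibition of at least 40%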
PAX8 reporter = PAX8 transcriptional activity inhibition. inhibition, % at 12.6 µM. hit rate 1.2% among 360,000. RMG-I TPO-luciferase reporter, SteadyGlo, 24 h. AID 652154;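 active = mean replicate inhibition at least 60% with every replicate also reaching 60%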;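 note: luciferase light reporting Pax8 driven TPO promoter activity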
SIRT5 inh = inhibitors of human sirtuin-5 desuccinylase; Q9NXA8; Purified SirT5, succinyl-peptide AMC, trypsin-coupled fluorescence; inhibition, % at 15 µM; hit rate 1.1% among 330,000; AID 652115; in the data active = inhibition above about 15%
Target sequence (Q9NXA8 whole entry, looked up): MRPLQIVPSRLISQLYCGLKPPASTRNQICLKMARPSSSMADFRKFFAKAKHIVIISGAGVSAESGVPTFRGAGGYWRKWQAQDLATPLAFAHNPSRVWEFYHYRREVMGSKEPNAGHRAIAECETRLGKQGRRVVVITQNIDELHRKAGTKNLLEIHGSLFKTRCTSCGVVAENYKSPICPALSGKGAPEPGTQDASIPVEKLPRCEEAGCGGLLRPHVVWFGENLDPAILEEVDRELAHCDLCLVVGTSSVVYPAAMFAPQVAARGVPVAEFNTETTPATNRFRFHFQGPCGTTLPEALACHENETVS
rRNA inh HTS = inhibits bacterial ribosomal RNA function over humanized ribosomes; GFP signal change (wild-type ribosome), % (concentration not given with the values); hit rate 1.6% among 350,000; E. coli WT GFP vs humanized-ribosome RFP mutants, fluorescence, 24 h; stronger effect = lower value; DMSO median 0, no signal -100;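 active = significant combined selectivity score with lowered wild-type GFP, culture density cut under 30%, mutant RFP and density less affected; inactive = any of these conditions unmet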
EWS-Fli block = blocks EWS/Fli oncoprotein-driven transcription | A673 NR0B1-luciferase reporter, viability-normalised | inhibition, % at 12.6 µM | hit rate 0.67% among 350,000;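 active = mean inhibition of at least 50% after viability correction, with every replicate also passing that limit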;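 note: firefly luciferase signal divided by Alamar Blue viability fluorescence both relative to DMSO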
LGR2 inh = Drosophila LGR2 receptor signaling inhibition | HEK293 LGR2, CRE-luciferase, bursicon-stimulated, 4 h | inhibition, % at 9.99 µM | hit rate 0.35% among 380,000;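 active = drop in luminescence signal, shown as inhibition above about 50% in the replicate tests, limit read from the data, passing the limit was not always enough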;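 note: agonist challenge used bursicon conditioned medium at about half maximal strength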
Hits are given with their value. Rows were chosen to be rich in hits. Some 3.4% of all compounds tested hit in one or more screens of this group.

Cc1ccc(Nc2nc(N)nc(CCl)n2)c(C)c1 was read as PGC1a acetyl inh inactive, PAX8 reporter 106, SIRT5 inh inactive, rRNA inh HTS inactive, EWS-Fli block inactive and LGR2 inh inactive.
COc1ccc(/C=C/C(=O)c2ccc([N+](=O)[O-])o2)cc1 was read as PGC1a acetyl inh inactive, PAX8 reporter inactive, rRNA inh HTS inactive, EWS-Fli block inactive and LGR2 inh inactive.
For NC(=O)C1CCN(C2=C(NS(=O)(=O)c3ccc(Br)cc3)C(=O)c3ccccc3C2=O)CC1 the results were PGC1a acetyl inh inactive, PAX8 reporter inactive, SIRT5 inh inactive, rRNA inh HTS -31, EWS-Fli block inactive and LGR2 inh inactive.
For CCc1c(C(=O)NC2CCCCC2)[nH]c(C)c1C(C)=O the results were PGC1a acetyl inh 93.4.
O=C(C1CCOCC1)N1C[C@@H]2[C@H](c3ccccc31)[C@H](CO)N2Cc1ccccc1F was read as PGC1a acetyl inh inactive, PAX8 reporter inactive, SIRT5 inh 15, rRNA inh HTS inactive, EWS-Fli block inactive and LGR2 inh inactive.
For O=C(CN1CCC(n2nnc3cc(F)ccc32)CC1)NC1CC1 the results were PGC1a acetyl inh inactive and PAX8 reporter inactive.
`C=CCN1Cc2ccccc2[C@H]2OC(c3ccc(OCCCO)cc3)=N[C@@]2(CCS(=O)(=O)c2ccccc2)C1=O` gave PGC1a acetyl inh inactive, PAX8 reporter inactive, SIRT5 inh inactive and EWS-Fli block inactive.
`O=C(N/N=C/c1c[nH]c2ccccc12)c1ccccc1` gave PGC1a acetyl inh inactive, PAX8 reporter inactive, SIRT5 inh 99.6, rRNA inh HTS inactive, EWS-Fli block inactive and LGR2 inh inactive.
`O=[N+]([O-])c1ccc2c(c1)/C(=N\O)c1ccccc1-2` gave PGC1a acetyl inh inactive, PAX8 reporter inactive, SIRT5 inh inactive, rRNA inh HTS -28, EWS-Fli block inactive and LGR2 inh inactive.
`CCOCCCNC(=O)/C(C#N)=C/c1ccc(Cl)c([N+](=O)[O-])c1` gave PAX8 reporter inactive, SIRT5 inh inactive, rRNA inh HTS inactive, EWS-Fli block 65 and LGR2 inh 90.
For CC(C)CC#Cc1ccc([C@H]2[C@@H](CO)N3C(=O)CN(C(=O)NC(C)C)C[C@@H]23)cc1 the results were rRNA inh HTS inactive.
Cc1cc(C)c2nc(C)cc(Nc3ccc(C(=O)NCCO)cc3)c2c1 was read as PGC1a acetyl inh inactive, PAX8 reporter inactive, SIRT5 inh inactive, rRNA inh HTS inactive, EWS-Fli block inactive and LGR2 inh inactive.
CCOC(=O)N1CCN(C2=C(NS(=O)(=O)c3ccc(Br)cc3)C(=O)c3ccccc3C2=O)CC1 was read as PGC1a acetyl inh inactive, PAX8 reporter inactive, rRNA inh HTS inactive, EWS-Fli block inactive and LGR2 inh inactive.
`COCC(=O)N1[C@@H](CO)[C@H](c2ccc(-c3ccccc3)cc2)C12CN(C(C)=O)C2` gave PGC1a acetyl inh inactive, PAX8 reporter inactive, SIRT5 inh inactive, rRNA inh HTS inactive, EWS-Fli block inactive and LGR2 inh inactive.
`Cc1cc(C)c2nc(N3CCC(C(=O)NCC4CCCO4)CC3)sc2c1` (centres undefined) gave PGC1a acetyl inh inactive, PAX8 reporter inactive, SIRT5 inh 27, rRNA inh HTS inactive and LGR2 inh inactive.
Screening COC(=O)c1ccsc1NC(=O)C1COc2ccccc2O1 (centres undefined) returned PGC1a acetyl inh inactive, PAX8 reporter inactive, SIRT5 inh inactive, rRNA inh HTS -31.8, EWS-Fli block inactive and LGR2 inh inactive.
For C[C@@H]1CCCCO[C@@H](CN(C)S(=O)(=O)c2ccc(F)cc2)[C@H](C)CN([C@H](C)CO)C(=O)c2cc(NS(=O)(=O)c3ccccc3)ccc2O1 the results were PGC1a acetyl inh inactive, PAX8 reporter inactive, SIRT5 inh 15.9, rRNA inh HTS inactive, EWS-Fli block inactive and LGR2 inh inactive.
Cc1cccc(S(=O)(=O)N2CCCCN3[C@H](C2)[C@H](c2ccc(-c4ccccc4)cc2)[C@@H]3CO)c1 was read as PGC1a acetyl inh inactive, PAX8 reporter inactive, SIRT5 inh inactive and EWS-Fli block inactive.
COc1ccc(NC(C)(C)c2nnnn2-c2c(C)cccc2C)cc1 was read as PAX8 reporter inactive, SIRT5 inh inactive, rRNA inh HTS -25, EWS-Fli block inactive and LGR2 inh inactive.
